Assay [1] concerns the target Bile acid receptor (Homo sapiens) (UniProt Q96RI1). The assay can be described thus: qHTS assay for small molecule antagonists of farnesoid X receptor signaling (AID 588526). Note: % is set by controls: 0 for no effect and ±100 for the full control effect. In outline: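 Concentration-response titrations were fitted to the Hill equation for half-maximal inhibition and maximal response, with data normalised to 50 uM chenodeoxycholic acid and DMSO control wells. Cells: FXR-UAS-bla HEK293T, dialyzed FBS.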

Assay [2] addresses Glucocorticoid receptor (Homo sapiens) (UniProt P04150). Briefly: qHTS assay for small molecule antagonists of glucocorticoid receptor signaling (AID 588533; active = well fitted inhibition curve with a large enough effect in the signal ratio, with a control signal flat, not every such curve was filed as active; the % refers to the signal ratio;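 note: cells stimulated with 2 nM dexamethasone as agonist; % is set by controls: 0 for no effect and ±100 for the full control effect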). In a few lines: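 Antagonist-mode qHTS: compound titrations added to GRE-bla HeLa cells, then dexamethasone 2 nM final; 18 h, 37 C. CCF4 FRET fluorescence normalized to dexamethasone and DMSO; IC50 from Hill fit.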
The nature of assay [3]: qHTS assay for small molecule antagonists of peroxisome proliferator-activated receptor delta signaling (AID 588535; active = well fitted inhibition curve with a large enough effect in the signal ratio, with a control signal flat, not every such curve was filed as active; the % refers to the signal ratio;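 for max response: cells co-treated with a PPAR-delta agonist as stimulator during compound exposure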). The note with it: HEK293T PPARd-UAS-bla, beta-lactamase FRET ratio, 18 h; 460 nm channel. In a few lines: (§1)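 GeneBLAzer PPAR-delta-UAS-bla HEK293T cells in medium with 2% charcoal/dextran FBS were preincubated 5 hrs at 37 C, then given compounds, incubated 18 hrs at 37 C, and read by CCF4 beta-lactamase fluorescence; IC50 from Hill fits.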

The target in assay [4] is Peroxisome proliferator-activated receptor delta (Homo sapiens) (UniProt Q03181). The assay is described as above. In outline:
as §1

The target in assay [5] is Peroxisome proliferator-activated receptor gamma (Homo sapiens) (UniProt P37231). The assay can be described thus: qHTS assay for small molecule agonists of peroxisome proliferator-activated receptor gamma signaling (AID 588536; active = well fitted curve in the direction sought with a large enough effect in the signal ratio, with a control signal flat, not every such curve was filed as active; the % refers to the signal ratio;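 note: 0% = DMSO basal wells and 100% = rosiglitazone at 2 µM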). In outline: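 HEK293 UAS-bla reporter line, 1% charcoal/dextran FBS; titration, 16 h, 37 C; CCF4 loading 2 h RT; fluorescence 460/530 nm. Normalized to rosiglitazone 2 uM = 100%, DMSO = 0%.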
Chain of Peroxisome proliferator-activated receptor gamma (Homo sapiens) (P37231 whole entry, looked up): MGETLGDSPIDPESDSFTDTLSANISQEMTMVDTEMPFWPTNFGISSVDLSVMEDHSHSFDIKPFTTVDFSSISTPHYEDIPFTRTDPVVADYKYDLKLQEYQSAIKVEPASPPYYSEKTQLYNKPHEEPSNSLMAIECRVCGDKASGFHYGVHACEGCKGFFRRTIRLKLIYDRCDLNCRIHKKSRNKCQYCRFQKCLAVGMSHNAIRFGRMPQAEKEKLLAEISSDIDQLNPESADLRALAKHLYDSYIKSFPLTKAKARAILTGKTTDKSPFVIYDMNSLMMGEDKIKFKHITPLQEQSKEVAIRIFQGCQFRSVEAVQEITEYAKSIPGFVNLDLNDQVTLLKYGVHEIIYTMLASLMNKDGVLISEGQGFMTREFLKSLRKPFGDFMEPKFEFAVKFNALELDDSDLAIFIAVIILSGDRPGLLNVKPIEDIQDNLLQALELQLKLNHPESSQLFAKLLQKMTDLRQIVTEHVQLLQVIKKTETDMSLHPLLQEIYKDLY

Assay [6] can be described thus: qHTS assay for small molecule agonists of retinoid X receptor alpha signaling (AID 588544).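 For activation: 0% = DMSO basal wells and 100% = reference agonist.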 The settings on record: HEK293T RXRa-UAS-bla, beta-lactamase reporter, 18 h; 530 nm emission.
For assay [7], the target named is Retinoic acid receptor RXR-alpha (Homo sapiens) (UniProt P19793). The assay is described as above.
Chain of Retinoic acid receptor RXR-alpha (Homo sapiens) (P19793 whole entry, looked up): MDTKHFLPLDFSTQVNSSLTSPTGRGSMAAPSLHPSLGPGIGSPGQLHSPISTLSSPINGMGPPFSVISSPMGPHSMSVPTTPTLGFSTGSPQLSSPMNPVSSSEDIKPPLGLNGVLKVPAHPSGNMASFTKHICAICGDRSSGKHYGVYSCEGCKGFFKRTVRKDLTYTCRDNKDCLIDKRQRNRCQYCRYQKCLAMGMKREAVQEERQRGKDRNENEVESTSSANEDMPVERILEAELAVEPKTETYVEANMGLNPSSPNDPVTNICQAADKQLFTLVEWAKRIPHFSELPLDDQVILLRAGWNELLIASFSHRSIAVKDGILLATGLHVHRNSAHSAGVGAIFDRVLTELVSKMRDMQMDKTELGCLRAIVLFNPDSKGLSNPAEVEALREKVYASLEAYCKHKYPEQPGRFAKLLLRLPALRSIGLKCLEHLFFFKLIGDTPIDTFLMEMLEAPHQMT
In assay [8] the target is Thyroid hormone receptor beta (Homo sapiens) (UniProt P10828). The assay can be described thus: qHTS assay for small molecule agonists of thyroid hormone receptor beta signaling (AID 588545). In outline:
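Agonist activity was read as beta-lactamase CCF4 fluorescence (405 ex, 460/530 em), scaled between DMSO (0%) and 10 nM T3 (100%), then Hill-fitted for EC50 and efficacy. HEK 293 TR-UAS-bla cells in 2% charcoal/dextran FBS medium were exposed 18 h at 37 C.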

Assay [9] can be described thus: qHTS assay for small molecule antagonists of retinoid X receptor alpha signaling (AID 588546; active = well fitted inhibition curve with a large enough effect in the signal ratio, with a control signal flat, not every such curve was filed as active; the % refers to the signal ratio;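 note: cells stimulated with 9-cis-retinoic acid as agonist; % is set by controls: 0 for no effect and ±100 for the full control effect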). The settings on record: HEK293T RXRa-UAS-bla, beta-lactamase ratio, antagonist mode; measured here: W530 green channel, cytotoxicity proxy. In outline: (§2)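 Beta-lactamase reporter inhibition, read as CCF4 fluorescence ratio (ex 405, em 460/530 nm) after 2 h at RT. HEK293T UAS-bla cells, 2500/well, were stimulated with 9-cis-RA at 500 or 100 nM final alongside test compound for 18 h at 37 C.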

Assay [10] has as its target Retinoic acid receptor RXR-alpha (Homo sapiens) (UniProt P19793). The assay is described as above. The note with it: HEK293T RXRa-UAS-bla, beta-lactamase ratio, antagonist mode. In a few lines:
as §2

For assay [11], the target named is Thyroid hormone receptor beta (Homo sapiens) (UniProt P10828). The assay can be described thus: qHTS assay for small molecule antagonists of thyroid hormone receptor beta signaling (AID 588547; active = well fitted inhibition curve with a large enough effect in the signal ratio, with a control signal flat, not every such curve was filed as active; the % refers to the signal ratio;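 note: cells stimulated with 0.4 nM T3 agonist during compound exposure; series mostly up to about 77 µM; % is set by controls: 0 for no effect and ±100 for the full control effect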). The note with it: TR-UAS-bla HEK293, beta-lactamase ratio, antagonist mode, 18 h. In outline: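 TR-UAS-bla GripTite HEK293 cells in 2% charcoal/dextran FBS medium were preincubated 4 h at 37 C, given compound (0.59 nM to 92 uM) plus 0.4 nM T3 (final) for 18 h, then CCF4 for 2 h at RT; Hill fit gave IC50.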
Chain of Thyroid hormone receptor beta (Homo sapiens) (P10828 whole entry, looked up): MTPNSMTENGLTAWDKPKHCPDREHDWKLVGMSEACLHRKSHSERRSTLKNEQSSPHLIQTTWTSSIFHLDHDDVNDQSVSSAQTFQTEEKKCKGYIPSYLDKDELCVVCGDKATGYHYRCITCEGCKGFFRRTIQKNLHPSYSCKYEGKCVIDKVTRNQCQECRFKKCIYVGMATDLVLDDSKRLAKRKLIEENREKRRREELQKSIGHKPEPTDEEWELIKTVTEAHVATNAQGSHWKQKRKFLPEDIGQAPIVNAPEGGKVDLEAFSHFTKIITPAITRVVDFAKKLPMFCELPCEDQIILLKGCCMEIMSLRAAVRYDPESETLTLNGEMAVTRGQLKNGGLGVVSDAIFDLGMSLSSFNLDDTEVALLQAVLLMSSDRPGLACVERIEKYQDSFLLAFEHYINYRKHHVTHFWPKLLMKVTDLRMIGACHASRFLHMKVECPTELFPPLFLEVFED

For assay [12], the target named is Voltage-gated inwardly rectifying potassium channel KCNH2 (Homo sapiens) (UniProt Q12809). The assay can be described thus: qHTS Assay for Small Molecule Inhibitors of the Human hERG Channel Activity (AID 588834; active = well fitted inhibition curve with a large enough effect;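 note: top concentration of the series differs between compounds; % is set by controls: 0 for no effect and ±100 for the full control effect; lower thallium flux fluorescence means stronger hERG block; nearly all actives have a fitted effect of over 50% in size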). In outline: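 Kinetic FDSS fluorescence; U2OS + hERG BacMam (~100 virus particles/cell); FluxOR Tl+ flux; ~10 min cpd; AC50 (Hill).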
Chain of Voltage-gated inwardly rectifying potassium channel KCNH2 (Homo sapiens) (Q12809 whole entry, looked up): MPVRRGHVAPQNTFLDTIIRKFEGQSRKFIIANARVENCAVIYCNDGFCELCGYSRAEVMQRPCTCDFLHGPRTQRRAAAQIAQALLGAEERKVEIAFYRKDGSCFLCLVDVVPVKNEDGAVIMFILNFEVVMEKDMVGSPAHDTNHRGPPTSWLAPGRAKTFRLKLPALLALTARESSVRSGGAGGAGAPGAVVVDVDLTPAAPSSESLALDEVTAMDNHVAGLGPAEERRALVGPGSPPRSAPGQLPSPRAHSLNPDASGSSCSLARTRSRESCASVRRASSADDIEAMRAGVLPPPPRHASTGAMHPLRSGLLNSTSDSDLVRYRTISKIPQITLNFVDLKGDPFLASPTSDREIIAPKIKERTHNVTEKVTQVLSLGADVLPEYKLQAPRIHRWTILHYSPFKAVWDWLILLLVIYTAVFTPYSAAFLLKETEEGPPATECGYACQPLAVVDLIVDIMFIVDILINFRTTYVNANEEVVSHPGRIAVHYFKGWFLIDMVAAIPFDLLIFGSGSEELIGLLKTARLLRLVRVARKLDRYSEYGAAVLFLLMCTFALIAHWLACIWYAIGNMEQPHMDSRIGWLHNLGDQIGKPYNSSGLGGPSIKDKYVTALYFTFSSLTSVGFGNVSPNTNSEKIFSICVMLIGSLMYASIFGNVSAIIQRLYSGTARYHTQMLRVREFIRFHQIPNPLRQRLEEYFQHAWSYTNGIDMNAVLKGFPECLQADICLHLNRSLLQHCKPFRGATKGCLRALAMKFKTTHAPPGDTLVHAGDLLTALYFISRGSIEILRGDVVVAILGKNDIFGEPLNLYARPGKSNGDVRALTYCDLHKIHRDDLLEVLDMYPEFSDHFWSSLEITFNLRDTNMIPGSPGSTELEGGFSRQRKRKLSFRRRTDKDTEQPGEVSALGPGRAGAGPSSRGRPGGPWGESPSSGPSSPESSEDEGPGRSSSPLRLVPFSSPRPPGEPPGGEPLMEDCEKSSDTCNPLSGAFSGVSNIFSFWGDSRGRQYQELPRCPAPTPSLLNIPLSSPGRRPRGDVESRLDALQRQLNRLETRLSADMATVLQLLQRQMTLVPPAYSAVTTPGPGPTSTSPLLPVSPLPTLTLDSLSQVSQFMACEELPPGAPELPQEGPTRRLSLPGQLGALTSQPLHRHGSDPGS
A short description of assay [13]: qHTS assay for small molecule agonists of the antioxidant response element (ARE) signaling pathway (AID 651741; active = well fitted activation curve with a large enough effect in the signal ratio; the % refers to the signal ratio; note: potency is the fitted concentration of half-maximal effect; for activation: % of control where 0% means no effect). In outline:
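ARE-bla HepG2 cells (beta-lactamase reporter under ARE control) were plated at 2,000 cells/well, preincubated 5 h at 37 C/5% CO2, then treated with DMSO-dissolved compounds for 16 h at 37 C; LiveBLAzer B/G FRET substrate added, fluorescence read after 2 h at room temperature.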

The nature of assay [14]: qHTS assay for small molecule activators of the p53 signaling pathway (AID 651743; active = well fitted activation curve with a large enough effect in the signal ratio, not every such curve was filed as active; the % refers to the signal ratio; note: series mostly up to about 92 µM; % of control where 0% means no effect). The note with it: HCT-116 p53RE-bla, beta-lactamase FRET ratio, 16 h; stronger effect = higher value. In outline:
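p53RE-bla HCT-116 cells with a stably integrated beta-lactamase reporter under p53 response elements were plated, rested 5 hours at 37 C/5% CO2, then exposed to compounds in DMSO for 16 hours at 37 C. LiveBLAzer B/G FRET substrate was read after 2 hours at room temperature.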

Assay [15] can be described thus: qHTS assay for small molecule activators of the nuclear factor-kappa B (NF-kB) signaling pathway (AID 651749; active = well fitted activation curve with a large enough effect in the signal ratio; the % refers to the signal ratio; note: series mostly up to about 77 µM; % of control where 0% means no effect). The note with it: NF-kB-bla ME-180 cells, beta-lactamase FRET ratio, 16 h; stronger effect = higher value. In a few lines:
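ME-180 cells stably carrying a beta-lactamase reporter under an NF-kB response element were exposed to compound or DMSO vehicle for 16 hr at 37C, 5% CO2. Pathway activation was read by FRET, since reporter expression disrupts FRET.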

Assay [16] has as its target Vitamin D3 receptor (Homo sapiens) (UniProt P11473). The assay can be described thus: qHTS assay for small molecule antagonists of vitamin D receptor signaling (AID 588541). In outline:
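VDR-UAS-bla HEK293T cells (2000/well, 2% charcoal-stripped FBS) were treated with titrated compounds plus 1-alpha,25-dihydroxyvitamin D3 (50 nM or 3 nM final) for 16 h at 37 C. CCF4 beta-lactamase fluorescence was read; Hill fits gave IC50.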

The target is the same in assay [17]. The assay can be described thus: qHTS assay for small molecule agonists of vitamin D receptor signaling (AID 588543).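 Note: 0% = DMSO basal and 100% = reference agonist control.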 In a few lines: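 Agonist-mode beta-lactamase reporter: HEK293T VDR-UAS-bla cells in charcoal-stripped 2% FBS, compound series 16 h 37 C, CCF4 2 h RT. EC50 from Hill fit, scaled against DMSO and 50 nM calcitriol control.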
For assay [18], the target named is Peroxisome proliferator-activated receptor gamma (Homo sapiens) (UniProt P37231). Briefly: qHTS assay for small molecule antagonists of peroxisome proliferator-activated receptor gamma signaling (AID 588537; active = well fitted inhibition curve with a large enough effect in the signal ratio, with a control signal flat, not every such curve was filed as active; the % refers to the signal ratio;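 note: reporter cells co-stimulated with 50 nM rosiglitazone agonist during compound treatment; % of control where 0% means no effect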). In outline:
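PPAR-gamma-UAS-bla HEK293 cells (3000/well, 1% charcoal/dextran-stripped FBS) were preincubated 6-6.5 h at 37 C, given titrated compounds, then stimulated with 50 nM rosiglitazone for 16 h. Beta-lactamase activity was read with CCF4 dye; IC50 came from Hill fits.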

Experimental findings from PubChem BioAssay (NCATS) are described below.

Several values for one entry are separate records, joined by “and”; a condition that tells them apart may be missing. Equal values may be shown once. Inconclusive results are not listed. Activity calls are given as the source filed them. Unless noted, calls come from the whole dose curve.

Chain of Bile acid receptor (Homo sapiens) (Q96RI1 whole entry, looked up): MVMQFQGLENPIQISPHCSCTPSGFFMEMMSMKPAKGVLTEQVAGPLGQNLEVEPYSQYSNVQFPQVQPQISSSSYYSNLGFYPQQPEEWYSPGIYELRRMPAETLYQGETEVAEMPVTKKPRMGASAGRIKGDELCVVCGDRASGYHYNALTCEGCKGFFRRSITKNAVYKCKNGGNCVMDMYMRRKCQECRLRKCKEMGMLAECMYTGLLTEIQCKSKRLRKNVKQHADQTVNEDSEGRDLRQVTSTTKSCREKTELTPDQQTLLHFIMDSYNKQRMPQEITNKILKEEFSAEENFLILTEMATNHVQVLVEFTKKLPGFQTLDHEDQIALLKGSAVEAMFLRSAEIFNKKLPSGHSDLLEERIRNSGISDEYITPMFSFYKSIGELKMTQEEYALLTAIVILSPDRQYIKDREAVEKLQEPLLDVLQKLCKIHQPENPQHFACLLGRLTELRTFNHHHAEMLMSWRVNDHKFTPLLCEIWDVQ
Chain of Peroxisome proliferator-activated receptor delta (Homo sapiens) (Q03181 whole entry, looked up): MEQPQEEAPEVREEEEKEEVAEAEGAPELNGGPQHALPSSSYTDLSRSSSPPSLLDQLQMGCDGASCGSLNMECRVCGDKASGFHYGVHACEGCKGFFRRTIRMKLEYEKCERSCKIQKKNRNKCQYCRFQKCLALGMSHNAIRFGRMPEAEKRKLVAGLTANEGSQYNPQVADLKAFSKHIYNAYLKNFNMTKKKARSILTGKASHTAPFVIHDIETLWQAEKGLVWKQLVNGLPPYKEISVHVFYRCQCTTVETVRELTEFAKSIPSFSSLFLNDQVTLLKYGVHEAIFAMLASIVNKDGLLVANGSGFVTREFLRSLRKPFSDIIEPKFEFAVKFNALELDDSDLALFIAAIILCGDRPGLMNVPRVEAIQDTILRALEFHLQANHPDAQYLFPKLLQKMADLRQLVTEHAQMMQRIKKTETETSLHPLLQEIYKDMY
Chain of Vitamin D3 receptor (Homo sapiens) (P11473 whole entry, looked up): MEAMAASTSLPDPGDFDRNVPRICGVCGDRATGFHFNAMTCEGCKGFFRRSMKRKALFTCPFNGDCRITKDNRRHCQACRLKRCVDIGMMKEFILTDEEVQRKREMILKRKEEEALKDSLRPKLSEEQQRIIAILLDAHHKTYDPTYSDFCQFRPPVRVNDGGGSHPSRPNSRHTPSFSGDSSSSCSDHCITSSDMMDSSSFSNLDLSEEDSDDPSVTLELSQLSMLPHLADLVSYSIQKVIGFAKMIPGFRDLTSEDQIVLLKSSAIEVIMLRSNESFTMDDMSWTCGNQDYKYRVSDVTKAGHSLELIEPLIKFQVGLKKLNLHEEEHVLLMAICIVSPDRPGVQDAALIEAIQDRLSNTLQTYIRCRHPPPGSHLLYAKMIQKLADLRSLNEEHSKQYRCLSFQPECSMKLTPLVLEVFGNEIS
Chain of Glucocorticoid receptor (Homo sapiens) (P04150 whole entry, looked up): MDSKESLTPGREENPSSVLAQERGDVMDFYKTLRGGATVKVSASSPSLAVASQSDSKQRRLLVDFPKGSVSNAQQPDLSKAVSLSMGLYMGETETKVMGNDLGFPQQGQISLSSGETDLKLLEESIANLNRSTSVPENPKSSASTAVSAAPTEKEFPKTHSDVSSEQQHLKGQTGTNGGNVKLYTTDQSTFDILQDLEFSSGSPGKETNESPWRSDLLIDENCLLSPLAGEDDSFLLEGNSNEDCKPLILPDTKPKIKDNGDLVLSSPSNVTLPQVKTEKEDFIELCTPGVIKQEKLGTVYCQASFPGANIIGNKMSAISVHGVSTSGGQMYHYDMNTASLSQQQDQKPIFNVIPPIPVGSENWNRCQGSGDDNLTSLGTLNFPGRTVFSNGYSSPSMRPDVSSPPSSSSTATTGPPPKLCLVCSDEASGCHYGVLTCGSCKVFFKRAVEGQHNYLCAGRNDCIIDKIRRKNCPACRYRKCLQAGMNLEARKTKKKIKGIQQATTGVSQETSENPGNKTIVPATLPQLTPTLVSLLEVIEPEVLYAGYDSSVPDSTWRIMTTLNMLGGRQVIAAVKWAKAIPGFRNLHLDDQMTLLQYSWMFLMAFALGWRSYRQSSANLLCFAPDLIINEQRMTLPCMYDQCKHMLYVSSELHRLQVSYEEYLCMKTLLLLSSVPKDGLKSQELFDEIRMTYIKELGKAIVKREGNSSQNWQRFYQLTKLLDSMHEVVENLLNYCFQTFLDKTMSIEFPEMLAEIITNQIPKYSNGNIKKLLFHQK

On to `Cc1ccc(S(=O)(=O)NC2CCCCC2)cc1`, for which the compound was classed as inactive in assay [1], in assay [2], in [5], in assay [7] and in [8]. The max response is 42.4% in [3], -12.2% in assay [6], -7.45% in assay [9] and 11.2% (inactive) in assay [10]. In addition, the Potency entry in assay [4], in assay [12] and in [13] was “inactive” each time. Moreover, the activity change % (negative = inhibition) in [11] was -0.348% (inactive). In addition, the activation in assay [14] was -2.24% (inactive); in assay [15], -0.807% (inactive).
In the case of `O=[N+]([O-])c1ccc2nc[nH]c2c1`, the call in assay [1], in assay [5] and in assay [8] was inactive. The max response in [6] is -26.8%. Besides, in [11], the activity change % (negative = inhibition) is 5.36% (inactive). The Potency result in assay [12] and in assay [13] was “inactive” each time. Also, the activation in assay [15] was 0.954% (inactive).
Turning to `C=CCCCCCCC=C`, the compound was classed as inactive in assay [1], in assay [5], in assay [16], in assay [17], in assay [7] and in [8]. In addition, the max response was -11.7% in assay [3], -11.6% in assay [6], -1.72% in assay [9] and -6.51% (inactive) in assay [10]. For the same compound, the Potency result in assay [4] and in assay [12] was “inactive” each time. For the same compound, the activity change % (negative = inhibition) in assay [11] was -6.39% (inactive). Further, the activation in [14] is 0.568% (inactive); in [15] it was -0.256% (inactive).
As to `Nc1cc(Cl)c(N)c(Cl)c1`, the compound was classed as inactive in assay [1], in assay [5], in [18], in [16], in assay [17] and in assay [7]. The compound was classed as inactive in [8]. Also, the max response was 7.4% in [3]; -14.2% in [6]; 7.26% and 6.97% in assay [9]; -5.31% (inactive) and -44.9% (inactive) in [10]. Also, the Potency result in [4] and in assay [12] was “inactive” in each case. Also, the activity change % (negative = inhibition) in assay [11] is -9.25% (inactive). Also, in [13], the Potency was 42.2 µM (active). The activation in assay [14] is 0.0675% (inactive) and 1.35% (inactive).
As for `O=C(O)CNC(=O)c1ccc([N+](=O)[O-])cc1`, the call in [1], in assay [5], in [16], in assay [17], in [7] and in assay [8] was inactive. Also, the max response in assay [3] was 53.5%; in [6], 0.246%; in assay [9], -9.96%; in [10], 23.2% (inactive). Further, the Potency entry in assay [4], in assay [12] and in [13] was “inactive” in each case. Further, the activity change % (negative = inhibition) in assay [11] was 4.89% (inactive). Also, the activation in assay [14] is -1.97% (inactive); in assay [15] it was 0.89% (inactive).
`CCC(=O)/C=C/C1C(C)=CCCC1(C)C` (configuration not stated): the compound was called inactive in assay [1], in assay [5], in [18], in assay [16], in [17] and in [7]. In addition, the compound was classed as inactive in assay [8]. Besides, the max response in assay [3] is 2.01%; in assay [6], -9.1%; in assay [9], -4%; in assay [10] it was 2.33% (inactive). Moreover, the Potency entry in assay [4] is “inactive”. In addition, the activity change % (negative = inhibition) in assay [11] was -4.67% (inactive). Also, in assay [14], the activation is -2.61% (inactive).
Regarding `CC(C)(C)OC=O`, the result in assay [1], in [2], in assay [5], in [16], in assay [17] and in assay [7] was inactive. Also, the max response in assay [6] was -9.54%; in assay [9], -10.7%; in assay [10] it was 2.16% (inactive). Also, in [11], the activity change % (negative = inhibition) was -8.86% (inactive). Also, the Potency entry in assay [12] and in [13] was “inactive” in each case. In [14], the activation was -3.33% (inactive).
